Assay outcomes deposited in PubChem BioAssay by National Center for Advancing Translational Sciences (NCATS).
An excerpt weighted towards active compounds, which were near 12% of everything screened.
Sm TGR inh: inhibitors of Schistosoma mansoni thioredoxin glutathione reductase; Q962Y6; purified TGR, DTNB reduction, TNB absorbance 405 nm; Potency, µM (series often up to 114 µM), inactives show at the top dose activity change, negative = inhibition, hits mostly inhibitors; hit rate 3% among 360,000; AID 485364; active means well fitted inhibition curve with a large enough effect; inconclusive means small, poorly fitted or top-dose-only effect; inactive means no such curve, though single readings can be large or run the other way; further: potency means the concentration at half of the fitted maximal effect; on the % scale 0 is the no-effect control and ±100 the full control effect; nearly all actives have a fitted effect of over 60% in size
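TGR 20 nM + NADPH 100 uM (dispensed conc.), cpd preinc 15 min RT; start with NADPH (500 uM addition) then DTNB (15 mM addition). Kinetic TNB absorbance, 405 nm filter. Four-parameter Hill fit across titration.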
FMDV inh: antivirals against foot and mouth disease virus; AID 1159524; hit rate 1.2% among 410,000; FMDV antiviral cell-based qHTS; Potency, µM (titrated, usually from 57.9 µM), without a hit: top-dose activity change, negative = inhibition, most hits filed as inhibitors; calls by dose curve; tested in HEK293T cells; further: read-out not given here; potency means the concentration at half of the fitted maximal effect; on the % scale 0 is the no-effect control and ±100 the full control effect; nearly all actives have a fitted effect of over 45% in size
Shiga toxin inh: Shiga toxin inhibition; Vero cells, Shiga toxin protein synthesis inhibition reporter; inhibition, % at 38.7 µM; hit rate 9.2% among 290,000; AID 2315; in the data active means inhibition mostly above about 28%, no sharp cut-off; inactive means mostly below about 43%; further: 0% is about no effect
CHX counter: counter-screen for Shiga toxin inhibitors: cycloheximide protein synthesis inhibition; cell reporter, cycloheximide protein synthesis inhibition counterscreen; hit rate 12% among 300,000; max response, %; AID 2314; in the data active means max response mostly above about 13%, no sharp cut-off; inactive means mostly below about 14%; further: read at 38.3 µM for the half of the compounds with a filed dose; 0% is about no effect
Numbers without * were called inactive.

Cc1ccc(C)c(OCC(=O)O/N=C(\N)c2ccccn2)c1 was read as Sm TGR inh 7%, FMDV inh 51%, Shiga toxin inh 88* and CHX counter 28*.
Screening COc1ccc(/C=N/NC(=O)c2ccco2)cc1OCc1ccccc1 returned Sm TGR inh -3%, FMDV inh inconclusive, Shiga toxin inh 42* and CHX counter 19*.
`Fc1ccc(-c2csc(-c3nc(-c4ccc(Br)s4)cs3)n2)cc1` gave Sm TGR inh 3% and FMDV inh 3%.
Screening O=C(CCn1cnc2onc(-c3ccc(F)cc3)c2c1=O)N1CCN(c2ccccc2F)CC1 returned Sm TGR inh 1% and FMDV inh -6%.
`O=C(Nc1ccc2c(c1)OC1(CCCC1)O2)C1CC1` gave Sm TGR inh 0%, Shiga toxin inh 42 and CHX counter 17*.
`O=C(COc1ccccc1)Nc1ccccc1C(=O)OCc1cc(=O)n2nc(C3CC3)sc2n1` gave Sm TGR inh 4% and FMDV inh -3%.
COc1ccc2cc(-c3cc(C(=O)O)c4ccccc4n3)ccc2c1 was read as Sm TGR inh 2%, FMDV inh 10µM*, Shiga toxin inh -32 and CHX counter -7.
COc1ccc(NC(=O)c2cc3c(s2)-c2c(C)cccc2OC3)c(OC)c1 was read as Sm TGR inh 9% and FMDV inh -2%.
Cc1cc(O)cc2c1C(=O)/C(=C/c1ccco1)O2 was read as Sm TGR inh 32µM*, FMDV inh 20%, Shiga toxin inh 66* and CHX counter 51*.
COc1ccc(-c2cc(C(=O)N3CCOCC3)no2)cc1 was read as Sm TGR inh 5%, FMDV inh -35%, Shiga toxin inh 49 and CHX counter 30*.
`CSc1ccccc1NC(=O)COc1ccc(Cl)cc1C` gave Sm TGR inh 7%, FMDV inh -9%, Shiga toxin inh 48* and CHX counter 40*.
Screening O=C(NC(=S)Nc1ccc(CN2CCOCC2)cc1)c1cccc(F)c1 returned Sm TGR inh inconclusive, FMDV inh 4%, Shiga toxin inh 25 and CHX counter 22*.
`C/C(=N/NC(=O)c1ccc(Br)o1)C(C)C` gave Sm TGR inh 1%, FMDV inh -8%, Shiga toxin inh 79* and CHX counter 30*.
For Cc1ccc2c(c1)CN(C(=O)CC(c1ccccc1)c1ccco1)CC(C)O2 (stereo not given) the results were FMDV inh -6%.
Screening COc1cc2cc(/C=C/C(=O)c3ccco3)c(Cl)nc2cc1OC returned Sm TGR inh inconclusive, FMDV inh -13%, Shiga toxin inh 68* and CHX counter 16.
`CCOC(=O)/C=C1\CC(C(=O)OCC)Oc2ccccc21` (stereo not given) gave FMDV inh -7%, Shiga toxin inh inactive and CHX counter 16.
Screening COc1ccc(Oc2nnc(C)c3ccccc23)cc1 returned Sm TGR inh -5%, FMDV inh 60%, Shiga toxin inh 42 and CHX counter 46*.
S=C(NCCCN1CCOCC1)N1CCN(c2nc(-c3ccccc3)cs2)CC1 was read as Sm TGR inh 5%, FMDV inh inconclusive, Shiga toxin inh 10 and CHX counter 2.
`CC(C)NC(=O)N1CCCN(c2nc3ccc(Cl)cc3s2)CC1` gave Sm TGR inh 75%, FMDV inh -27%, Shiga toxin inh 37 and CHX counter 32*.
For Cc1cccc(CN2CCCC(C(=O)Nc3ccc(-c4cscn4)cc3)C2)c1 (stereo not given) the results were Sm TGR inh 4%, FMDV inh -17%, Shiga toxin inh -7 and CHX counter 12.
`CN(CCc1ccccn1)Cc1ccc(Cl)cc1Cl` gave Sm TGR inh 0%, FMDV inh 9%, Shiga toxin inh 60 and CHX counter 17*.
For Cc1ccc(CONC(=O)c2ccccc2)cc1 the results were Sm TGR inh 11%, FMDV inh 25%, Shiga toxin inh 67* and CHX counter 40*.
For COC(=O)CNC(=O)c1ccc(C)s1 the results were Sm TGR inh -2%, FMDV inh 7%, Shiga toxin inh -10 and CHX counter -11.
`CC1CCN(S(=O)(=O)c2cc(C(=O)NCCc3ccccc3)n(C)c2)CC1` gave Sm TGR inh 2% and FMDV inh -10%.
Screening Cc1cccc(NC(=O)CN2C(=O)C(c3ccccc3)=NC23CCC(C)CC3)c1 (stereo not given) returned Sm TGR inh 12% and FMDV inh -27%.
